# Reference: the supplement of paper PMC12350171
# Where a name gives a salt, the structure may show the parent alone. Values without a mark were called inactive.
# Key:
# Conditions in all cases: 20 µM
# [1] = system: Salmonella enterica typhimurium; assay: growth AUC normalised to DMSO control (fraction of control); higher = less growth inhibition, active = hit call of the paper
# Summary of the method: (§1)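 Pathogens passaged twice anaerobically were inoculated at a starting OD578 of 0.01 into pre-reduced mGAM plates with drug at 20 μM and 1% DMSO, sealed with breathable membranes. Haemophilus parainfluenzae medium was supplemented with hemin and NAD. OD578 was read hourly for 24 h, with three biological replicates. Growth-curve AUC was computed by the trapezoidal rule up to the exponential-to-stationary transition and normalised to DMSO controls on the same plate.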
# Shigella flexneri = assay: as above
# Summary of the method: as §1
# Vibrio cholerae = assay: as above
# Summary of the method: as §1
# [2] = system: Yersinia pseudotuberculosis; assay: as above
# Summary of the method: as §1
# P. vulgatus RND KO = assay: growth AUC normalised to DMSO control (median) (fraction of control); higher = less growth inhibition, active = hit call of the paper
# Summary of the method: (§2)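 In 96-well plates of mGAM seeded at OD578 0.01, strains that had been passaged twice overnight without oxygen were exposed to approved-drug library compounds at 20 μM with 1% DMSO. Hourly OD578 readings were taken for 24 h in an anaerobic incubator. The trapezoidal-rule area under the curve, with curves truncated at entry into stationary phase, was expressed relative to same-plate vehicle wells as the median of three biological replicates.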
# P. vulgatus WT = assay: as above
# Summary of the method: as §2
# [3] = system: S. enterica typhimurium WT; assay: as above
# Summary of the method: as §2
# [4] = system: S. enterica typhimurium tolC KO; assay: as above
# Summary of the method: as §2
# 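Throughout, for growth AUC normalised to DMSO control (median): active when median AUC fell below 0.1.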
SMILES,growth AUC normalised to DMSO control [1],growth AUC normalised to DMSO control (Shigella flexneri),growth AUC normalised to DMSO control (Vibrio cholerae),growth AUC normalised to DMSO control [2],growth AUC normalised to DMSO control (P. vulgatus RND KO),growth AUC normalised to DMSO control (P. vulgatus WT),growth AUC normalised to DMSO control [3],growth AUC normalised to DMSO control [4]
CCCCN(CCCC)CCC(O)c1cc2c(Cl)cc(Cl)cc2c2cc(C(F)(F)F)ccc12 (stereo not given) [Halofantrine hydrochloride],0.944,1.04,1.06,1.03,1.06,1.11,1.02,1.01
O=C(O)COC(=O)Cc1ccccc1Nc1c(Cl)cccc1Cl [Aceclofenac],0.995,0.979,0.979,0.999,0.995,0.983,1.01,0.998
CC(C)NNC(=O)c1ccncc1 [Iproniazide phosphate],1.01,1,0.997,1.02,1.02,1.03,1.02,0.992
Clc1ccc(CO/N=C(\Cn2ccnc2)c2ccc(Cl)cc2Cl)c(Cl)c1 [Oxiconazole nitrate],1.02,1.04,1.05,0.983,1.01,1.04,1,0.909
C#C[C@]1(O)CC[C@H]2[C@@H]3CCC4=CCCC[C@@H]4[C@H]3CC[C@@]21C [Lynestrenol],0.997,0.973,1.01,0.972,0.945,0.976,1.02,1
C[n+]1ccccc1/C=N/O [Pralidoxime chloride],0.998,1.01,0.971,1.01,1.01,1,1.01,1
COc1cnc(NS(=O)(=O)c2ccc(N)cc2)nc1 [Sulfameter],1,0.986,1.01,1,0.992,1,0.993,0.993
Cc1c(C)c2c(c(C)c1O)CCC(C)(C(=O)O)O2 (stereo not given) [Trolox],1,1.02,0.995,1.01,0.996,1.02,1,1
CC1=C(/C=C/C(C)=C/C=C/C(C)=C\C(=O)O)C(C)(C)CCC1 [Isotretinoin],0.994,0.992,1,1,1.01,0.989,0.999,1
COc1cc(NC(C)CCCN)c2ncccc2c1 (stereo not given) [Primaquine diphosphate],0.998,1.01,1.01,1.02,1.01,1.02,1.01,0.998
CC(=O)NS(=O)(=O)c1ccc(N)cc1 [Sulfacetamide sodic hydrate],1,1.01,0.988,0.998,1.01,1.05,1.01,0.997
Fc1ccc(C(c2ccc(F)cc2)N2CCN(C/C=C/c3ccccc3)CC2)cc1 [Flunarizine dihydrochloride],1.04,1.04,1.01,1.02,1.01,1.03,1.02,0.987
C[N+](C)(C)CCCCCC[N+](C)(C)C [Hexamethonium dibromide dihydrate],0.947,0.996,0.971,0.966,0.992,1,0.99,1.02
CC(=O)OCC1=C(C(=O)O)N2C(=O)[C@@H](NC(=O)Cc3cccs3)[C@H]2SC1 [Cephalothin sodium salt],0.00459 (active),0.025 (active),0.0489 (active),0.0158 (active),0.00752 (active),0.0068 (active),0.00336 (active),0.00338 (active)
CNCCC=C1c2ccccc2C=Cc2ccccc21 [Norcyclobenzaprine],0.983,0.935,0.888,0.996,0.943,0.926,0.994,0.968
